Results filed as inconclusive are left out. The source made the active and inactive calls. Rule for the calls, unless noted: active = hit-call score of the fitted dose curve at least 0.9, where 1 is the maximum; inconclusive = response in the unintended direction; inactive = score below 0.9.
Assays:
[1] = ATG_TCF_b_cat_CIS: Attagene CIS-FACTORIAL HepG2 Assay for human T-Cell-Factor with beta-catenin (TCF/b-cat) (AID 2282965; active = hit-call score of the fitted dose curve at least 0.9, where 1 is the maximum; inactive = score below 0.9); settings: HepG2 TCF/beta-catenin cis-reporter transcription, actives raise or lower the signal
How it was run: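 Cells of the HepG2 line carry transiently transfected reporter units whose promoters respond to endogenous factors. Twenty-four hours post-dosing, reporter mRNA induction is measured by fluorescent RT-PCR and capillary electrophoresis, with DMSO as baseline.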

[2] = ATG_TAL_CIS: Attagene CIS-FACTORIAL HepG2 Assay for human TAL Basal Promoter (AID 2282966; active = hit-call score of the fitted dose curve at least 0.9, where 1 is the maximum; inactive = score below 0.9;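 note: background control endpoint measuring basal TAL promoter reporter mRNA not a specific factor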); settings: HepG2 Attagene cis-factorial TAL promoter reporter; actives raise or lower the signal
How it was run: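 HepG2 cells were transiently transfected with promoter-driven multiplexed reporter units and dosed for 24 h. Reporter mRNA was measured by RT-PCR with capillary electrophoresis fluorescence; bidirectional fits used DMSO as baseline, serving as a background control.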

[3] = ATG_TGFb_CIS: Attagene CIS-FACTORIAL HepG2 Assay for human Transforming Growth Factor (TGF) (AID 2282967; active = hit-call score of the fitted dose curve at least 0.9, where 1 is the maximum; inactive = score below 0.9); settings: HepG2 Attagene CIS TGFb reporter, mRNA transcription; actives raise or lower the signal
How it was run: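 Multiplexed cis-reporter HepG2 system, 24 h treatment; mRNA induction read by fluorescence after RT-PCR and CE; DMSO negative control, bidirectional curve fitting.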

[4] = ATG_VDRE_CIS: Attagene CIS-FACTORIAL HepG2 Assay for human Vitamin D Receptor Element (VDRE) (AID 2282968; active = hit-call score of the fitted dose curve at least 0.9, where 1 is the maximum; inactive = score below 0.9); settings: HepG2 VDRE cis-reporter transcription, actives raise or lower the signal
How it was run: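 Transiently transfected HepG2 cells carrying cis-regulated reporter transcription units were exposed for 24 h. Reporter mRNA was measured by RT-PCR with fluorescent labelling and capillary electrophoresis, and fitted in both directions against DMSO.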

[5] = target: X-box-binding protein 1 (Homo sapiens) (UniProt P17861); assay: ATG_Xbp1_CIS: Attagene CIS-FACTORIAL HepG2 Assay for human X-box Binding Protein 1 (XBP1) (AID 2282972; active = hit-call score of the fitted dose curve at least 0.9, where 1 is the maximum; inactive = score below 0.9); settings: HepG2 XBP1 cis-element reporter, Attagene multiplex; actives raise or lower the signal
How it was run: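 Fluorescence-labelled cDNA fragments from reporter transcripts, separated by capillary electrophoresis, give the signal. Source: HepG2 cells transfected with promoter-driven reporter units, harvested 24 h post-dose. DMSO served as reference for bidirectional curve fitting.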

[6] = target: Oxysterols receptor LXR-beta (Homo sapiens) (UniProt P55055); assay: ATG_LXRb_TRANS: Attagene TRANS-FACTORIAL HepG2 Assay for human Liver X Receptor beta (LXRb) (AID 2282981); settings: HepG2 Attagene TRANS GAL4-LXRb reporter, mRNA
How it was run: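 HepG2 cells transiently transfected with GAL4-UAS reporter units for chimeric NR-Gal4 proteins, dosed for 24 h. Reporter transcripts measured by RT-PCR and capillary electrophoresis; gain-of-signal fitting relative to DMSO.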

[7] = target: Hepatocyte nuclear factor 4-alpha (Homo sapiens) (UniProt P41235); assay: ATG_HNF4a_TRANS: Attagene TRANS-FACTORIAL HepG2 Assay for human Hepatocyte Nuclear Factor 4 alpha (HNF4a) (AID 2282982); settings: HepG2 HNF4a transactivation reporter, mRNA readout
How it was run: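 HepG2 cells transiently transfected with HNF4a-Gal4 chimera and GAL4-UAS reporter units, dosed for 24 h. Reporter mRNA measured by RT-PCR, fluorescent primer extension and capillary electrophoresis; gain-of-signal fitted relative to DMSO.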

[8] = ATG_M_32_TRANS: Attagene TRANS-FACTORIAL HepG2 Assay for M32 Transcription Factor (Internal Marker) (AID 2282984); settings: HepG2 Attagene TRANS M32 internal marker reporter
How it was run: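 HepG2 cells transiently transfected with GAL4-UAS reporter units, dosed for 24 hours. Reporter mRNA quantified by RT-PCR, 6-FAM labelling, HpaI digestion and capillary electrophoresis; internal-marker signal fitted upward relative to DMSO.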

[9] = target: Nuclear receptor subfamily 4 group A member 2 (Homo sapiens) (UniProt P43354); assay: ATG_NURR1_TRANS: Attagene TRANS-FACTORIAL HepG2 Assay for human Nuclear Receptor Related Protein 1 (NURR1) (AID 2282985); settings: HepG2 Attagene TRANS reporter, mRNA readout
How it was run: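 HepG2 cells transiently transfected with NURR1-Gal4 chimera and GAL4-UAS reporter units; after 24 hr compound exposure, reporter mRNA quantified by RT-PCR and capillary electrophoresis; gain of signal fitted against DMSO.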

[10] = target: Transcriptional activator Myb (Homo sapiens) (UniProt P10242); assay: ATG_Myb_CIS: Attagene CIS-FACTORIAL HepG2 Assay for human Myeloblastosis (Myb) Proto-Oncogene Transcription Factor (AID 2282986; active = hit-call score of the fitted dose curve at least 0.9, where 1 is the maximum; inactive = score below 0.9); settings: HepG2 Attagene CIS-FACTORIAL Myb reporter transcription; actives raise or lower the signal
How it was run: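 In this HepG2 transient-transfection format, cis-regulated reporter mRNA is quantified 24 h post-dosing by RT-PCR with capillary electrophoresis, fitted bidirectionally to DMSO baseline.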

[11] = target: Nuclear receptor subfamily 1 group I member 3 (Homo sapiens) (UniProt Q14994); assay: ATG_CAR_TRANS: Attagene TRANS-FACTORIAL HepG2 Assay for human Constitutive Androstane Receptor (CAR) (AID 2282969); settings: HepG2 Attagene TRANS-FACTORIAL CAR reporter;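 note: activators raise reporter mRNA above DMSO so AC50 marks induction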
How it was run: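 HepG2 cells transiently transfected with GAL4-UAS reporter units; TRANS format reads activity of exogenous chimeric NR-Gal4 protein. After 24 h dosing, reporter mRNA quantified by RT-PCR, 6-FAM labelling and capillary electrophoresis; gain of signal fitted against DMSO.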

[12] = target: Estrogen receptor (Homo sapiens) (UniProt P03372); assay: ATG_ERa_TRANS: Attagene TRANS-FACTORIAL HepG2 Assay for human Estrogen Receptor alpha (ERa) (AID 2282970); settings: HepG2 Attagene TRANS ERa GAL4 reporter, mRNA
How it was run: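 HepG2 cells transiently transfected with multiplexed GAL4-UAS reporter units; ERa activity read via exogenous chimeric NR-Gal4 protein. After 24 hour compound exposure, reporter mRNA measured by RT-PCR with 6-FAM labelling and capillary electrophoresis; gain-of-signal fitted relative to DMSO.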

[13] = target: Glucocorticoid receptor (Homo sapiens) (UniProt P04150); assay: ATG_GR_TRANS: Attagene TRANS-FACTORIAL HepG2 Assay for human Glucocorticoid Receptor (GR) (AID 2282978); settings: HepG2 Attagene TRANS GR reporter, mRNA transcription;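 note: activators score as hits since higher reporter transcript over DMSO is fitted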
How it was run: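 Exogenous NR-GAL4 fusion activity was assessed through induced GAL4-UAS reporter transcripts in transfected human HepG2 cells, quantified after 24 h by RT-PCR and fluorescent capillary electrophoresis with DMSO as baseline.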

[14] = target: Bile acid receptor (Homo sapiens) (UniProt Q96RI1); assay: ATG_FXR_TRANS: Attagene TRANS-FACTORIAL HepG2 Assay for Farnesoid X Receptor (FXR) (AID 2282979); settings: HepG2 Attagene TRANS FXR-GAL4 reporter transcription;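 note: hits raise reporter mRNA above DMSO so AC50 marks FXR activation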
How it was run: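 HepG2 cells transiently transfected with reporter constructs in which a chimeric FXR-GAL4 protein drives a GAL4-UAS reporter; 24 h compound exposure. Reporter mRNA measured by RT-PCR, FAM labelling, HpaI digestion and capillary electrophoresis; gain-of-signal versus DMSO.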

[15] = target: Oxysterols receptor LXR-alpha (Homo sapiens) (UniProt Q13133); assay: ATG_LXRa_TRANS: Attagene TRANS-FACTORIAL HepG2 Assay for human Liver X Receptor alpha (LXRa) (AID 2282980); settings: HepG2 Attagene TRANS reporter, LXRa transactivation
How it was run: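 HepG2 cells were transiently transfected with multiplexed reporter units driven by chimeric LXRa–GAL4 fusion proteins, then dosed for 24 h. Reporter mRNA was quantified by RT-PCR, fluorescent labelling and capillary electrophoresis; gain of signal fitted against DMSO baseline.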

[16] = ATG_M_06_TRANS: Attagene TRANS-FACTORIAL HepG2 Assay for M06 Transcription Factor (Internal Marker) (AID 2282983); settings: HepG2 Attagene TRANS M06 internal marker reporter;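 note: reporter transcript level by RT-PCR then capillary electrophoresis fluorescence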
How it was run: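 HepG2 cells transiently transfected with multiplexed GAL4-UAS reporter transcription units; after 24 h compound exposure, reporter mRNA measured by RT-PCR, FAM-labelled primer extension, HpaI digestion and capillary electrophoresis. Gain-of-signal fitted versus DMSO baseline; background control readout.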

[17] = target: Steroid hormone receptor ERR1 (Homo sapiens) (UniProt P11474); assay: ATG_ERRa_TRANS: Attagene TRANS-FACTORIAL HepG2 Assay for human Estrogen-Related Receptor alpha (ERRa) (AID 2282971); settings: HepG2 Attagene TRANS reporter, ERRa transactivation
How it was run: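 HepG2 cells transiently transfected with multiplexed GAL4-UAS reporter units reading chimeric ERRa-Gal4 activity; 24 h compound exposure. Reporter mRNA measured by RT-PCR, 6-FAM labelling, HpaI digest and capillary electrophoresis; gain of signal fitted versus DMSO baseline.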

[18] = ATG_M_19_TRANS: Attagene TRANS-FACTORIAL HepG2 Assay for M19 Transcription Factor (Internal Marker) (AID 2282974); settings: HepG2 Attagene TRANS-FACTORIAL M19 internal marker reporter
How it was run: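 Using RT-PCR and capillary electrophoresis, reporter mRNA from transiently transfected human HepG2 cells was quantified following 24 h exposure; activity was fitted in the positive direction against DMSO.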

[19] = ATG_GAL4_TRANS: Attagene TRANS-FACTORIAL HepG2 Assay for GAL4 (Internal Marker) (AID 2282976); settings: HepG2 Attagene TRANS GAL4 internal marker reporter
How it was run: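 HepG2 cells transiently transfected with multiplexed GAL4-UAS reporter constructs were dosed for 24 h. Reporter mRNA was measured by RT-PCR, 6-FAM primer extension, HpaI digestion and capillary electrophoresis, and gain of signal was fitted relative to DMSO.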

[20] = target: Estrogen-related receptor gamma (Homo sapiens) (UniProt P62508); assay: ATG_ERRg_TRANS: Attagene TRANS-FACTORIAL HepG2 Assay for human Estrogen-Related Receptor gamma (ERRg) (AID 2282977); settings: HepG2 Attagene TRANS reporter, ERRg transactivation;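 note: hits increase reporter signal over DMSO so potencies reflect activators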
How it was run: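 HepG2 cells transiently transfected with multiplexed GAL4-UAS reporter units driven by chimeric NR-Gal4 proteins; 24 h exposure. Reporter mRNA quantified by RT-PCR, fluorescent labelling, HpaI digestion and capillary electrophoresis; gain of signal vs DMSO.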

Measured: AC50

Sequence of Bile acid receptor (Homo sapiens) (Q96RI1 whole entry, looked up, the tested form may be a part): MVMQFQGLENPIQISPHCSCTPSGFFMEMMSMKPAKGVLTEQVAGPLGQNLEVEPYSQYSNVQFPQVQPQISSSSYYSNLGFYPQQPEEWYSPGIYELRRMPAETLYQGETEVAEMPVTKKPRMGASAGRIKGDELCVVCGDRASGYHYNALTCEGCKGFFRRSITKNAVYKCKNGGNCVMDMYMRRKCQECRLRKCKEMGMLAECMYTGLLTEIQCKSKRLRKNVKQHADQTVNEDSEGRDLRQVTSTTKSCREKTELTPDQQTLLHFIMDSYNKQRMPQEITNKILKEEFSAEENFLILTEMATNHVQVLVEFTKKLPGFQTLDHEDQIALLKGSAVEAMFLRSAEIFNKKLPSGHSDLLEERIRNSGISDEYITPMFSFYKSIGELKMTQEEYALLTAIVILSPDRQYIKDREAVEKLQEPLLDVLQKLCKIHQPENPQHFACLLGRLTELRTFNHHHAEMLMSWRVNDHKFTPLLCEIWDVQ
Sequence of Nuclear receptor subfamily 4 group A member 2 (Homo sapiens) (P43354 whole entry, looked up, the tested form may be a part): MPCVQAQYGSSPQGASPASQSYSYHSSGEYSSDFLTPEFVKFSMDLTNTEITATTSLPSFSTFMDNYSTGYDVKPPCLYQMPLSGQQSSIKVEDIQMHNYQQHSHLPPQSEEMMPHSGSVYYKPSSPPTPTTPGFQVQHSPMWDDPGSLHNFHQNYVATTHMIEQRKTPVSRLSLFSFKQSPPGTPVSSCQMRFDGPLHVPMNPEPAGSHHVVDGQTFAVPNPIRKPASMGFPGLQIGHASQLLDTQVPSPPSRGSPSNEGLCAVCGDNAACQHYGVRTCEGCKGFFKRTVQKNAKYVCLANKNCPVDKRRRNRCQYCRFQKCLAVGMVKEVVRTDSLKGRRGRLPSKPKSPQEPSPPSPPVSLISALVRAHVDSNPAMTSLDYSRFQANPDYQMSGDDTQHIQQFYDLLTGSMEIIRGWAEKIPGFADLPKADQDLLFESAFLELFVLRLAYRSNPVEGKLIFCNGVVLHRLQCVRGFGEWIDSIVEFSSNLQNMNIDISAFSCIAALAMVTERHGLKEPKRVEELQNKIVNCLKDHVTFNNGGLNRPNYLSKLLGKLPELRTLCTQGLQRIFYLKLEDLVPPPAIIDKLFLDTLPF
Sequence of Transcriptional activator Myb (Homo sapiens) (P10242 whole entry, looked up): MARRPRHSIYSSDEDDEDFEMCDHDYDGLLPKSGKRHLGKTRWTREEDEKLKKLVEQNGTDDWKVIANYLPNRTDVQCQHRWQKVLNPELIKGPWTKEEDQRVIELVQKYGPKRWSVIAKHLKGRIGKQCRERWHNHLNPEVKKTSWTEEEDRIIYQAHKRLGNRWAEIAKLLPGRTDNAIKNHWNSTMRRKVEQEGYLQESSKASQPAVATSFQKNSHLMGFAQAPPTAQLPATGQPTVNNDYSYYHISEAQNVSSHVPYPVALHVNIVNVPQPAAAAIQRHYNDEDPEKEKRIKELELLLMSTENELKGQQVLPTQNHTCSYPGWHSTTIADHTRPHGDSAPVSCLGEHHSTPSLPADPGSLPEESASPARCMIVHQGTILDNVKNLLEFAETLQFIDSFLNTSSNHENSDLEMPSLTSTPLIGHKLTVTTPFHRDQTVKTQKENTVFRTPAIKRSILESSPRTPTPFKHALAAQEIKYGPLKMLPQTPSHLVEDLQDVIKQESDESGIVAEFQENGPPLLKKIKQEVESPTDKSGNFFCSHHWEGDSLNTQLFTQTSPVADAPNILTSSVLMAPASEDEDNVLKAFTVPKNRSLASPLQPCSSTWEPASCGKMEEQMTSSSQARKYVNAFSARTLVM
Sequence of X-box-binding protein 1 (Homo sapiens) (P17861 whole entry, looked up, the tested form may be a part): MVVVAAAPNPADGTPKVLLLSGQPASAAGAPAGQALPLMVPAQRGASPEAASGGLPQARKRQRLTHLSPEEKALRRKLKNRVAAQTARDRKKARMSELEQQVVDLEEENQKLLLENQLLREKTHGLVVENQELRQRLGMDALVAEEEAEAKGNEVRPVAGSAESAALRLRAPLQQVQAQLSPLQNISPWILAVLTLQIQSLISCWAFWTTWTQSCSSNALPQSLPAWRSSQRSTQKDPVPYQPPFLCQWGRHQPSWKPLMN
Sequence of Glucocorticoid receptor (Homo sapiens) (P04150 whole entry, looked up, the tested form may be a part): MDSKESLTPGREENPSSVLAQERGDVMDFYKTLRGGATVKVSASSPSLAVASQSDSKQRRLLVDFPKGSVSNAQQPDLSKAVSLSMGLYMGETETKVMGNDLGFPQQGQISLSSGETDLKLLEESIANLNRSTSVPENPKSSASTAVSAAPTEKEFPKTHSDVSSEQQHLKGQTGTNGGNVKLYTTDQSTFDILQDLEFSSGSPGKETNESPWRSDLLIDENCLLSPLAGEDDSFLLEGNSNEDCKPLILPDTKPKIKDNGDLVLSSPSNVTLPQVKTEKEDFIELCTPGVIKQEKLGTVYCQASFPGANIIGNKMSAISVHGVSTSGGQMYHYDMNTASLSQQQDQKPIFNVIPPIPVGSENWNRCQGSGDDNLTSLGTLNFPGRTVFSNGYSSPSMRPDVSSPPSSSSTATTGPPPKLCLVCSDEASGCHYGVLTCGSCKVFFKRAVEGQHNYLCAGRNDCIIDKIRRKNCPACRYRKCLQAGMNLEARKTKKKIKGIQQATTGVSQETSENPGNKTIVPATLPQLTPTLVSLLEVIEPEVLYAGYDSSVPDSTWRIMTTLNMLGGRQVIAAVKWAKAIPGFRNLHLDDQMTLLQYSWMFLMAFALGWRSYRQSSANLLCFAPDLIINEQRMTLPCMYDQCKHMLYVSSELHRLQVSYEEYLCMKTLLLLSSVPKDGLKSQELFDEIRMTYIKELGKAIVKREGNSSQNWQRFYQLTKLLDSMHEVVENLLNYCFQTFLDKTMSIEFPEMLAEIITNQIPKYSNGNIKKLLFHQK
Sequence of Oxysterols receptor LXR-alpha (Homo sapiens) (Q13133 whole entry, looked up, the tested form may be a part): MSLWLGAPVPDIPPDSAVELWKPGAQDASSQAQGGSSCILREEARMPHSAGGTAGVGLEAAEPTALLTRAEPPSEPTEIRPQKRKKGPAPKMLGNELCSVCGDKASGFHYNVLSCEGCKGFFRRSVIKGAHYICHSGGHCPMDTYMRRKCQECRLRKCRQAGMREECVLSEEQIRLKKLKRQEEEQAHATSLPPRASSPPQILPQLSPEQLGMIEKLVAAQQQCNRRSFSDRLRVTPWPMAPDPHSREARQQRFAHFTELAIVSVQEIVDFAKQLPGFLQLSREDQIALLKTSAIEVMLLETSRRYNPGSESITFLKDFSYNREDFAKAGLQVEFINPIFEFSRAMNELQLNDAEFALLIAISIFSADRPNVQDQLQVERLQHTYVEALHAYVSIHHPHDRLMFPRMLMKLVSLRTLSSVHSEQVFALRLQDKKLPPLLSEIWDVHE
Sequence of Estrogen receptor (Homo sapiens) (P03372 whole entry, looked up, the tested form may be a part): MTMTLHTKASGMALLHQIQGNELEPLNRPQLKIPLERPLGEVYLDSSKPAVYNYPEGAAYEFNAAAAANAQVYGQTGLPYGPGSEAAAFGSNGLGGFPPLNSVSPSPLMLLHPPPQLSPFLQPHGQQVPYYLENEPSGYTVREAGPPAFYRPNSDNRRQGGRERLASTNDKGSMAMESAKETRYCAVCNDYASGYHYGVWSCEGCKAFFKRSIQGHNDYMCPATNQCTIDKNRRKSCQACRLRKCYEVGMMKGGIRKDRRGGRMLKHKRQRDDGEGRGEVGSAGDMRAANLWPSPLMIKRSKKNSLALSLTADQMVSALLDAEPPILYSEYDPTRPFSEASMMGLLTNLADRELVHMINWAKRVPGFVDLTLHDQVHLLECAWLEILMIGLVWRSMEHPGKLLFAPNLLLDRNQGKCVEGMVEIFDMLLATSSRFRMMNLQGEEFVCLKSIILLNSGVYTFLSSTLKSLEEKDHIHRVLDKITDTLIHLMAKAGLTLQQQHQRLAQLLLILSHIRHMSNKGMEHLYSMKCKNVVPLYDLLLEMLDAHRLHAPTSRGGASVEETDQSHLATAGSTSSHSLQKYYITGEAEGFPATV
Sequence of Oxysterols receptor LXR-beta (Homo sapiens) (P55055 whole entry, looked up, the tested form may be a part): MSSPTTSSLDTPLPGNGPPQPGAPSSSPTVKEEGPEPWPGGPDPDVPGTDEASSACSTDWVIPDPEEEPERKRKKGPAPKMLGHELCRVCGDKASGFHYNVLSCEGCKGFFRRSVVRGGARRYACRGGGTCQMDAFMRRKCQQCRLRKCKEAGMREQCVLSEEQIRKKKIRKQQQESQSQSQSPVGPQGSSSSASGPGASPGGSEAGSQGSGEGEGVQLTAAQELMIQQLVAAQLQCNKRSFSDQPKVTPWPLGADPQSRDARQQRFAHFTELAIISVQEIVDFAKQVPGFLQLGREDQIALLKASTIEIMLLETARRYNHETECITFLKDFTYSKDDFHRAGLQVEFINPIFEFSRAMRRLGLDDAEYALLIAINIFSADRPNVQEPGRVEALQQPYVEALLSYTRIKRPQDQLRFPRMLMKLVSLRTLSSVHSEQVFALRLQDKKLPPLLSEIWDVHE
Sequence of Hepatocyte nuclear factor 4-alpha (Homo sapiens) (P41235 whole entry, looked up, the tested form may be a part): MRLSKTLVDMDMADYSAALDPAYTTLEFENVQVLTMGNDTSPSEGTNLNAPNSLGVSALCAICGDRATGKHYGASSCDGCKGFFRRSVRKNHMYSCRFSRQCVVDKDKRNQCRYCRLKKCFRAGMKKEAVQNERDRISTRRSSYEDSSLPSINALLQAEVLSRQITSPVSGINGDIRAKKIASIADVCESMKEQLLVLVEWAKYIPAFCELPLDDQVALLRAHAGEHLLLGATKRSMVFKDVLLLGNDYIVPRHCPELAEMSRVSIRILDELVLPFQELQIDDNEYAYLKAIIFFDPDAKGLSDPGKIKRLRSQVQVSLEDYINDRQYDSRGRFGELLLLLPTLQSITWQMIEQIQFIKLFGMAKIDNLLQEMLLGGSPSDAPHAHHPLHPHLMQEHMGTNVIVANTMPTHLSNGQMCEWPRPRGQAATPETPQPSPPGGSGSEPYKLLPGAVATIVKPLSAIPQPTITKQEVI

CO[Si](CCCOCC1CO1)(OC)OC (stereo unspecified)
inactive: [1] | [2] | [3] | [4] | [5] | [6] | [7] | [8] | [9] | [10]

Cc1cc(O)c(C(C)(C)C)cc1C(C)(C)C
active: [3] 2.2 µM | [15] 2.99 µM | [6] 4.8 µM | [9] 5.29 µM
not listed: [1] | [7] | [17] | [18] | [19] | [20]
inactive: all other assays above

Cc1ccc(O)cn1
active: [15] 25.4 µM
not listed: [3] | [6] | [12] | [13] | [16] | [20]
inactive: all other assays above

O=C(Cl)c1ccc(Cl)cc1Cl
not listed: [3] | [6] | [11] | [12] | [17] | [19] | [20]
inactive: all other assays above

OC(O)C(F)(F)C(F)(F)F
inactive: [1] | [2] | [4] | [12] | [5] | [19] | [14] | [16] | [9] | [10]

NC(=O)C(F)(F)C(F)(F)C(F)(F)F
not listed: [8] | [11] | [12] | [15] | [17] | [18] | [19]
inactive: all other assays above

C=CC(=O)OCCC(F)(F)C(F)(F)C(F)(F)C(F)(F)F
inactive: [1] | [2] | [4] | [5] | [19] | [13] | [14] | [16] | [8] | [9] | [10]

FC(F)(F)C(F)(F)C(F)(F)C(F)(F)C(F)(F)C(F)(F)CC[Si](Cl)(Cl)Cl
not listed: [3] | [7] | [8] | [11] | [15] | [17] | [18] | [20]
inactive: all other assays above

CC(C)(C)c1cc(CCC(=O)NCCCCCCNC(=O)CCc2cc(C(C)(C)C)c(O)c(C(C)(C)C)c2)cc(C(C)(C)C)c1O
active: [4] 0.811 µM
not listed: [3] | [8] | [11] | [17] | [18] | [20]
inactive: all other assays above

Source: PubChem BioAssay (EPA / NIEHS)
